The text below walks through data of PubChem BioAssay (NCI).

Values joined by “and” are separate entries in the source; they are usually repeats but may differ in a detail not shown here. Equal entries are not always repeated. The panel holds about 83,000 compounds, 20% with a hit somewhere; the sample as a whole holds those more often.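 Step 1: grow cells in 96-well plates. Step 2: add test compound at a single concentration. Step 3: incubate 48 h. Step 4: record percent growth.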 Active and inactive are the calls of the source.

One assay relates to HT29 colon. Description: NCI-60 one-dose screen, 48 h (100 = growth as untreated, 0 = no growth, -100 = all killed). The settings on record: 0.01 µM. The protocol: Growth inhibition of the HT29 human tumor cell line is measured as a screen for anti-cancer activity. Cells are grown in 96 well plates and exposed to the test compound for 48 hours. Compounds are tested at a single concentration, which is 10^-5 M for most compounds. The reported endpoint is percent growth (GI% or GIPRCNT), where numbers from 0 - 100% represent growth inhibition, and numbers from -100% - 0 represent cell death. For example, a value of 40 represents 60% growth inhibition. A value of 0 means no net growth occurred over the course of the experiment. A value of -40 indicates 40% of cells at the beginning of the experiment died by the end of the experiment. A value of -100 means all cells are dead at the end of the experiment.
NCI-60 Human Tumor Cell Lines Screen was performed using the standard one-dose NCI protocol, which is described in more detail at https://dtp.cancer.gov/discovery_development/nci-60/default.htm.
Compounds with GIPRCNT values below 10 were considered active. Activity score was based on GIPRCNT using the following formula: […]
Score is 0 for GIPRCNT values of 100 or above, 50 for GIPRCNT values of 0, and 100 for GIPRCNT values of -100.
Regarding `CC(=O)O[C@H]1C(=O)[C@@]2(C)[C@H]([C@H](OC(=O)c3ccccc3)[C@]3(O)C[C@H](OC(=O)[C@H](O)[C@@H](NC(=O)c4ccccc4)c4ccccc4)C(C)=C1C3(C)C)[C@]1(OC(C)=O)CO[C@@H]1C[C@@H]2O`, the growth was 3.27% (active).

Staying with this assay, now noted: 2.5 µM.
In the case of `CC(=O)O[C@H]1C(=O)[C@@]2(C)[C@H]([C@H](OC(=O)c3ccccc3)[C@]3(O)C[C@H](OC(=O)[C@H](O)[C@@H](NC(=O)c4ccccc4)c4ccccc4)C(C)=C1C3(C)C)[C@]1(OC(C)=O)CO[C@@H]1C[C@@H]2O`, the growth is -29.4% (active).

The same assay, now with this note: 5 µM.
With `CC(=O)O[C@H]1C(=O)[C@@]2(C)[C@H]([C@H](OC(=O)c3ccccc3)[C@]3(O)C[C@H](OC(=O)[C@H](O)[C@@H](NC(=O)c4ccccc4)c4ccccc4)C(C)=C1C3(C)C)[C@]1(OC(C)=O)CO[C@@H]1C[C@@H]2O`, the growth was -21.4% (active).

Staying with this assay, now noted: 10 µM.
Take `Cn1c2nc3ccccc3c-2nc2ccccc21`: the growth was 99.7% (inactive) and 103% (inactive).
In the case of `CC(=O)O[C@H]1C(=O)[C@@]2(C)[C@H]([C@H](OC(=O)c3ccccc3)[C@]3(O)C[C@H](OC(=O)[C@H](O)[C@@H](NC(=O)c4ccccc4)c4ccccc4)C(C)=C1C3(C)C)[C@]1(OC(C)=O)CO[C@@H]1C[C@@H]2O`, the growth was -21.5% (active) and -18.2% (active).
Regarding `Cc1cc(N=C2C=CC(=[N+](C)C)C=C2)c(N)cc1N`, the growth was 93.8% (inactive).
Turning to `N#C/C(=C/N1C(=O)/C(=C/c2ccc([N+](=O)[O-])cc2)SC1=S)c1nc2ccccc2s1`, the growth is 98.6% (inactive).
As for `Cc1c(-c2ccccc2)[nH]c2ccccc12`, the growth is 103% (inactive).
Regarding `CCOC(=O)[C@]1(Br)CC[C@@]1(Br)C(=O)OCC`, the growth was 83.1% (inactive).
With `Cn1ncc2cc3c(Nc4ccc(Cl)cc4)cccc3nc21`, the growth is 78.7% (inactive).
In the case of `CCC(C)(c1ccc(O)c(C)c1)c1ccc(O)c(C)c1`, the growth is 104% (inactive).
On the same count and under the same terms, the value for `COc1cc(N)ccc1Nc1c2ccccc2nc2ccccc12` was -62.4% (active).
As to `CC[C@@]1(OC(=O)CN(C)C)C(=O)OCc2c1cc1n(c2=O)Cc2cc3c(N)cccc3nc2-1`, the growth was 4.94% (active).
On the same count and under the same terms, the same measure for `Cc1cc(C)c(N2C(=O)CC(Sc3ccccc3N)C2=O)c(C)c1` (stereo not given): 66.2% (inactive).
Same read-out and setting: the value for `CN(C)CCNc1cccc2sc3ccc(O)cc3c(=O)c12` was 6.36% (active).
In the case of `N#CC(=C1C=CC(=NO)C=C1)c1ccccc1`, the growth was 1.57% (active).
As to `COc1cccc(C(c2cc3c(cc2O)OCO3)N2CCOCC2)c1OC` (stereo not given), the growth was 106% (inactive).
As for `O=C1c2cccc3cc([N+](=O)[O-])cc(c23)C(=O)N1CCN1CCCC1`, the growth was 2.59% (active).
On to `Cc1cc(O)c2c(c1O)C(=O)C13C(=C2O)C(=O)C2C(O)C1C1C(O)C3C(=O)C3=C(O)c4c(O)cc(C)c(O)c4C(=O)C321` (stereo not given), for which the growth is 3.7% (active).
`C=C1N(C)c2ccc(Cl)cc2C1(C)C`: the growth is 35.7% (inactive).
In the case of `O=C1c2ccccc2CCC1(Br)Br`, the growth was 12% (inactive).
Consider `O=S(=O)(c1cc(Cl)ccc1O)c1cc(Cl)ccc1O`, for which the growth was 105% (inactive).
For the compound `COc1ccc(N)c2c1C(=O)c1ccccc1C2=O`, the growth was 93.6% (inactive).
As to `O=C1C(Cl)=C(Cl)C(Cl)(Cl)C(Cl)C1(Cl)Cl` (stereo not given), the growth was 99.5% (inactive).
As to `O=[N+]([O-])c1cc(S(=O)(=O)Nc2ccccc2)ccc1Cl`, the growth was 101% (inactive).
As for `CC1CCC2(C(=O)O)CCC3(C)C(=CCC4C5(C)CC(O)C(O)C(C)(CO)C5C(O)CC43C)C2C1C` (stereo not given), the growth was 110% (inactive).
In the case of `Nc1nc(N)c2cc(Sc3ccc4ccccc4c3)ccc2n1`, the growth is 9.75% (active).
As for `S=P(N1CC1)(N1CC1)N1CC1`, the growth was 99.6% (inactive) and 83.1% (inactive).
On to `CN(C)c1ccc(/C=C/c2ccnc3ccccc23)cc1N`, for which the growth was 58.5% (inactive).
On to `CN(CC(=O)O)c1ccc(/C=C/c2ccnc3ccccc23)cc1`, for which the growth was 88.6% (inactive).
Turning to `O=C(NC(=S)Nc1ccccn1)c1ccccc1`, the growth was 87.5% (inactive).
As to `COc1ccc2c(c1)[nH]c1c(/C=C/c3ccccc3)nccc12`, the growth was 21.6% (inactive).
In the case of `O=c1[nH]cc(/C=N\Nc2ccccc2)c(=O)[nH]1`, the growth was 58.8% (inactive).
Same read-out and setting: the value for `O=C(CNS(=O)(=O)Cc1ccccc1)NNc1ccccc1` was 81.5% (inactive).
Consider `O=C1C=CC(=O)N1c1ccc(N2C(=O)C=CC2=O)cc1`, for which the growth is 105% (inactive).
Still for that read-out and setting: the value for `Cc1cc(Cl)ccc1NC(=O)/C(Cl)=C1/Sc2ccccc2NC1=O` was 107% (inactive); that for `O=C(O)c1ccccc1.[Ag]` was 97.9% (inactive).
As for `S=C1SCN(CCc2ccccc2)CN1CCc1ccccc1`, the growth was 95.8% (inactive).
As to `COc1ccc2oc(-c3ccc(Cl)cc3)c(N3CCN(C)CC3)c2c1`, the growth was -1.44% (active).

The same assay, now with this note: 100 µM.
In the case of `S=P(N1CC1)(N1CC1)N1CC1`, the growth was 54.6% (inactive).
